From PubChem BioAssay AID1159580 (chemical genetic matrix, 2015)
Several values for one entry are separate records, joined by “and”; a condition that tells them apart may be missing. Equal values may be shown once. Hit rate of the full screen: of about 5,500 compounds, about 2,000 (36%) were called active. Another 18% or so got no clear call; they are omitted. Cut-off read from the data, not from the text of the source: active = normalized growth mostly below about 0.91 (no sharp cut-off); inconclusive = no clear call, values can overlap the other calls; inactive = mostly above about 0.92. This is one part of the list.

Assay: chemical genetic growth profiling, strain panel (AID 1159580);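 note: tested at 20 µM; growth read once vehicle control cultures reached saturation at 30 °C; 1 = growth at the plate median or of vehicle wells; lower values mean less growth of the strain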
Settings: S. cerevisiae deletion strains, growth OD

Measured: normalized growth

OC[C@H]1O[C@@](CO)(O[C@@H]2O[C@H](CO)[C@@H](O)[C@H](O)[C@H]2O)[C@@H](O[C@@H]2O[C@H](CO)[C@@H](O)[C@H](O)[C@H]2O)[C@@H]1O
inactive: locus YAL013W, strain DEP1, active compounds read low 1.02 | locus YAL021C, strain ccr4, active compounds read low 1.01 | locus YAL026C, strain drs2, active compounds read low 1.02 | locus YAL030W, strain snc1, active compounds read low 1.02 | locus YBL061C, strain skt5, active compounds read low 1.02 | locus YBR009C, strain hhf1, active compounds read low 1.02 | locus YBR021W, strain FUR4, active compounds read low 1.01 | locus YBR023C, strain chs3, active compounds read low 1.02 | locus YBR171W, strain sec66, active compounds read low 1.03 | locus YBR229C, strain ROT2, active compounds read low 1.01 | locus YBR231C, strain swc5, active compounds read low 1.02 | locus YBR279W, strain paf1, active compounds read low 1.02 | locus YCL011C, strain gbp2, active compounds read low 1.02 | locus YCL016C, strain dcc1, active compounds read low 1.02 | locus YCL029C, strain bik1, active compounds read low 1.05 | locus YCL061C, strain MRC1, active compounds read low 1.01 | locus YCL069W, strain vba3, active compounds read low 1.01 | locus YCR088W, strain abp1, active compounds read low 1.01 | locus YDL005C, strain med2, active compounds read low 1.02 | locus YDL035C, strain GPR1, active compounds read low 1.04 | locus YDL040C, strain nat1, active compounds read low 1.01 | locus YDL074C, strain BRE1, active compounds read low 1.09 | locus YDL101C, strain DUN1, active compounds read low 1.02 | locus YDL134C, strain PPH21, active compounds read low 1.05 | locus YDL185W, strain tfp1, active compounds read low 1.01 | locus YDL192W, strain arf1, active compounds read low 1.04 | locus YDR001C, strain nth1, active compounds read low 1.02 | locus YDR069C, strain doa4, active compounds read low 1.04 | locus YDR101C, strain arx1, active compounds read low 1.01 | locus YDR137W, strain rgp1, active compounds read low 1.02 | locus YDR159W, strain sac3, active compounds read low 1.02 | locus YDR162C, strain NBP2, active compounds read low 1.07 | locus YDR195W, strain ref2 1.01 | locus YDR297W, strain sur2, active compounds read low 1.02 | locus YDR318W, strain mcm21, active compounds read low 1.06 | locus YDR334W, strain swr1, active compounds read low 1.02 | locus YDR335W, strain msn5, active compounds read low 1.02 | locus YDR388W, active compounds read low 1.01 | locus YDR392W, strain spt3, active compounds read low 0.969 | locus YDR502C, strain sam2, active compounds read low 1.05 | locus YEL003W, strain gim4, active compounds read low 1.03 | locus YEL037C, strain rad23, active compounds read low 1.02 | locus YEL061C, strain CIN8 (second series), active compounds read low 1.02 | locus YEL061C, strain CIN8, active compounds read low 1.01 | locus YER015W, strain faa2, active compounds read low 1.02 | locus YER016W, strain bim1, active compounds read low 1.02 | locus YER110C, active compounds read low 1.01 | locus YER111C, strain swi4, active compounds read low 1.02 | locus YER155C, strain BEM2 (second series), active compounds read low 1.03 | locus YER155C, strain BEM2, active compounds read low 1.02 | locus YER167W, strain BCK2, active compounds read low 1.01 | locus YFR010W, strain ubp6, active compounds read low 1.02 | locus YGL078C, strain dbp3, active compounds read low 1.04 | locus YGL086W, strain mad1, active compounds read low 1.03 | locus YGL167C, strain pmr1, active compounds read low 1.02 | locus YGL173C, strain kem1, active compounds read low 1.03 | locus YGL227W, strain vid30, active compounds read low 1.02 | locus YGL240W, strain doc1, active compounds read low 1.02 | locus YGL248W, strain PDE1, active compounds read low 1.05 | locus YGL253W, strain hxk2, active compounds read low 1.02 | locus YGR078C, strain PAC10, active compounds read low 1.04 | locus YGR135W, strain pre9, active compounds read low 1.04 | locus YGR252W, strain gcn5, active compounds read low 1.09 | locus YHR013C, strain ard1, active compounds read low 1.03 | locus YHR027C, strain rpn1, active compounds read low 1.02 | locus YHR030C, strain SLT2, active compounds read low 1.01 | locus YHR079C, strain IRE1 (second series), active compounds read low 1.01 | locus YHR079C, strain IRE1, active compounds read low 1.02 | locus YHR094C, strain hxt1, active compounds read low 1 | locus YHR129C, strain ARP1, active compounds read low 1.02 | locus YHR142W, strain chs7, active compounds read low 1.01 | locus YHR200W, strain rpn10, active compounds read low 1.03 | locus YIL066C, strain RNR3, active compounds read low 1.03 | locus YIL073C, strain SPO22, active compounds read low 1.05 | locus YIL125W, strain kgd1, active compounds read low 1.02 | locus YIR030C, strain dcg1, active compounds read low 1.01 | locus YJL092W, strain hpr5, active compounds read low 1.02 | locus YJL095W, strain BCK1 (second series), active compounds read low 1.02 | locus YJL095W, strain BCK1, active compounds read low 1.08 and 1 | locus YJL115W, strain asf1, active compounds read low 1.02 | locus YJL129C, strain trk1, active compounds read low 1.01 | locus YJL134W, strain LCB3, active compounds read low 1.01 | locus YJL154C, strain vps35, active compounds read low 1.01 | locus YJL164C, strain tpk1, active compounds read low 1 | locus YJL166W, strain qcr8, active compounds read low 1.02 | locus YJL168C, strain set2, active compounds read low 1.02 | locus YJL187C, strain SWE1 (second series), active compounds read low 1.05 | locus YJL187C, strain SWE1, active compounds read low 1.02
